According to PubChem BioAssay AID571 (The Scripps Research Institute Molecular Screening Center, 2007):
Hit rate of the full screen: of about 65,000 compounds, about 640 (0.98%) were called active. What follows is part of a selection rich in actives, with near analogues and random picks from the rest. A number with no mark means an inactive call.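 How the source made its calls: active means inhibition above a set limit, the mean inhibition across every tested compound plus 3 SD (cut at about 29% in these data); inactive means the rest.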

target: 5-hydroxytryptamine receptor 1E (Homo sapiens) (UniProt P28566); assay: blockade of human serotonin 5HT1E receptor – cell-based, HTS, primary screen (AID 571); details: CHO 5-HT1E Ga15 NFAT-bla reporter, FRET, antagonist; at 6 µM; stronger effect = higher value;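 further: signal is the 460 over 535 nm emission ratio of beta-lactamase substrate; 0% = agonist plus DMSO wells and 100% = wells without agonist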
Sequence (P28566 whole entry, looked up): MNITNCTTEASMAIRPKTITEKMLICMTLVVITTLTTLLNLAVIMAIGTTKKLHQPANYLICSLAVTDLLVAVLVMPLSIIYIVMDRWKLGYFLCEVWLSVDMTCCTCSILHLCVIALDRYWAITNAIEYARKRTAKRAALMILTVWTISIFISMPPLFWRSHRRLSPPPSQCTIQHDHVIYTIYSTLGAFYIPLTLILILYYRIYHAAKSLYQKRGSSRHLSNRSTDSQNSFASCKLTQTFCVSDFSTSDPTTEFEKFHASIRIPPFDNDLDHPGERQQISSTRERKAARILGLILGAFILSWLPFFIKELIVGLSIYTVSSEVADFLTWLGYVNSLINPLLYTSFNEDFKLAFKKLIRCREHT

| Compound | inhibition |
| --- | --- |
| O=C(Cn1c(=S)nc2ccccn21)N1CCc2ccccc2C1 | -1.67% |
| Cc1cc(C)cc(OCc2nnc(SCC(=O)OC3CCCCC3)o2)c1 | 1.45% |
| O=C(c1cnn2ccccc12)N1CCc2ccccc21 | -4.32% |
| Cn1cccc1Cc1nnc(SCC(=O)NCc2ccc3c(c2)OCO3)n1CCc1ccccc1 | -2.19% |
| CCn1c(SCC(=O)c2ccc(Cl)s2)nnc1-c1cccs1 | 3.04% |
| CC1(C)Oc2ccc3ccc(=O)oc3c2/C(=C/NCCO)C1=O | -8.4% |
| Cc1nnc2sc(-c3ccco3)nn12 | -3.05% |
| Nc1nonc1-c1nc2ccccc2n1Cc1ccc(F)cc1 | 8.52% |
| CCCc1nc2ccccc2c(C(=O)OCc2nnc(-c3cc(OC)c(OC)c(OC)c3)o2)c1CC | 23% |
| CCN1CCN(C(=O)c2ccccc2N(C)S(=O)(=O)c2ccc(C)cc2)CC1 | -11.1% |
| CC(NC(=O)c1ccco1)C(=O)Nc1nc(-c2ccccn2)cs1 (configuration not stated) | -4.44% |
| COc1ccccc1N(C(=O)Cn1nnc2ccccc21)C(C(=O)NCc1ccco1)c1ccc(C)o1 (configuration not stated) | 12.3% |
| COCCNC(=O)C(c1ccc(C)o1)N(Cc1cccs1)C(=O)c1snc(C(N)=O)c1N (configuration not stated) | -3.57% |
| COc1cc(-c2nnc(Cn3cc(C(F)(F)F)ccc3=O)o2)cc(OC)c1OC | 29% (active) |
| O=C(NCc1ccco1)c1cccn2c(=O)c3cc(Br)ccc3nc12 | 11.4% |
| Cc1cc(C)n(-c2ccc(Cl)c(C(=O)O)n2)n1 | 4.5% |
| C=CCSc1nnc(Cn2c(=O)sc3ccccc32)n1C | 1.57% |
| O=C(CN1C(=O)CSc2ncccc21)N1CCOCC1 | 16.6% |
| CCN(CC(=O)NCc1cccs1)c1nnnn1-c1ccccc1 | 28.8% (active) |
| CC(C)c1nc(N2CCOCC2)c(C#N)c2c1COC(C)(C)C2 | 10.4% |
| CC1(C)CC(=O)C=C(NCCCNC2CCCCC2)C1 | 7.98% |

| Compound | inhibition |
| --- | --- |
| CCOC(=O)c1cnc(-n2nc(C)cc2C)nc1Nc1cccc(C(C)=O)c1 | -0.9% |
| COc1ccc(-c2c3c(=O)n(C)c(=O)n(C)c3cn2-c2cccc(OC)c2)cc1 | 6.73% |
| O=C(Nc1cc(C(F)(F)F)ccc1Cl)c1cc(C2CC2)on1 | -9.73% |
| CCOC(=O)N1CCC(NC(=O)Cc2cn(C)c3ccccc23)CC1 | -14.8% |
| COc1cccc(NC(=O)Cn2cnc3sc(C)c(S(=O)(=O)N4CCN(C)CC4)c3c2=O)c1 | -6.2% |
| Cc1cc(=O)oc(C)c1C(=O)NC1CC(C)(C)NC(C)(C)C1 | -4.29% |
| Cc1ccc(C(c2nnnn2C(C)(C)C)N2CCc3ccccc3C2)cc1 (configuration not stated) | -3.9% |
| Cc1ccc(S(=O)(=O)n2nc(OC(=O)C(C)(C)C)cc2N)cc1 | -1.76% |
| Nc1nonc1-c1nc2ccccc2n1CCC(=O)O | 7.28% |
| CN1CCN(Cc2nc3c(c(=O)n(C)c(=O)n3C)n2Cc2cccc3ccccc23)CC1 | 1.52% |
| Cc1cc(C)n2nc(C(=O)Oc3ccc4c(c3)OCO4)nc2n1 | -5.31% |
| COC(=O)c1ccc(NC(=O)CSc2nnc(Cc3cccn3C)n2-c2ccc(F)cc2)cc1 | -7.1% |
| Oc1c(C(c2cccs2)N2CCN(c3ccc(F)cc3)CC2)sc2ncnn12 (configuration not stated) | -14% |
| Cc1cc(Nc2cccc(F)c2)n2ncnc2n1 | -1.52% |
| COc1ccc(N=Cc2c(O)[nH]c3ccccc23)cc1OC | -3.2% |
| O=C(CC1CCCCC1)Nc1c2c(nn1-c1ccc(F)cc1)CS(=O)(=O)C2 | 3.57% |
| COC(=O)c1ccc(NC(=O)CN(c2ccc(C)cc2)S(=O)(=O)c2c(C)n[nH]c2C)cc1 | 3.08% |
| CCCOc1ccccc1C1CC(=O)Nc2cc3c(cc21)OCO3 (configuration not stated) | 52.8% (active) |
| COC(=O)c1ccc(NCC(=O)c2ccccc2)cc1 | -2.89% |
| Cc1cccc(-n2nc3c(c2NC(=O)c2ccc(Br)o2)CSC3)c1C | -0.62% |
| C[N+](C)(C)CCOP(=O)([O-])OC[C@H](O)CO | -4.74% |

| Compound | inhibition |
| --- | --- |
| C[C@H](NC(=O)OC(C)(C)C)c1nnc(SCC(N)=O)o1 | -6.77% |
| C=CCn1c(COc2ccccc2C)nnc1SCC(=O)O | 10.3% |
| CCCCCCC(=O)N(O)C1CC(=O)N(c2ccccc2)C1=O (configuration not stated) | 29% (active) |
| Cc1ccc2c(c1)N(CCCC(=O)NCc1cccnc1)C(=O)CO2 | 10.1% |
| Cc1cccc(Cn2c(SCCO)nc3c2c(=O)n(C)c(=O)n3C)c1 | -1.41% |
| CSc1nnc(CNC(=O)c2ccccc2)n1-c1ccc(F)cc1 | 4.06% |
| N=c1n(Cc2ccc(Cl)cc2)c2ccccc2n1CC(O)c1ccco1 (configuration not stated) | -1.68% |
| CCCCC(=O)Nc1ccc2c(c1)C(=O)NC2=O | 44% (active) |
| CCOc1ccc(C(=O)Nc2ccncc2)cc1 | 5.74% |
| Cc1ccc(-n2ncc3c(N4CCN(c5ccc(F)cc5)CC4)ncnc32)c(C)c1 | 5.14% |
| COCCN1Cc2cccc(C(=O)Nc3ccccc3OC)c2C1=O | 8.66% |
| CCOC(=O)C1CCCN(C(=O)c2cncc(Br)c2)C1 (configuration not stated) | 3.85% |
| Oc1ccc2nc(Cc3ccccc3)[nH]c2c1 | -16.1% |
| c1cnn(-c2cc(N3CCOCC3)ncn2)c1 | -8.12% |
| Cc1cc(NCc2ccco2)n2c(nc3ccccc32)c1C#N | 11.1% |
| O=C(CN1C(=O)COc2ccccc21)Nc1ccc(F)cc1 | 6.81% |
| O=C(O)C1CC=C(Cl)CC1C(=O)NCc1ccccc1 (configuration not stated) | -3% |
| CCOC(=O)N1CCN(S(=O)(=O)c2ccc(C(=O)Nc3ccc(F)cc3F)cc2)CC1 | 38.3% (active) |
| CCOc1ccc(NC(=O)Nc2cc(C)on2)cc1 | -2.74% |
| CC1(C)Cc2c(C#N)c(SCc3nc4ccccc4[nH]3)nc(N3CCOCC3)c2CO1 | 28.9% (active) |
